KCNQ2 block = blocks the rat KCNQ2 potassium channel. O88943. B-score at 10 µM. actives 1.1% (n = 310,000). CHO-K1 KCNQ2, FluxOR thallium flux, 20 min; active compounds read low;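 active = fluorescence ratio B-score at most minus 3 library SDs, with starting brightness B-score within 2 library SDs, cut at about -5.5 in these data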
KCNQ2 enhance = KCNQ2 (rat) channel potentiation | actives 0.54% (n = 310,000) | AID 2239 | O88943 | B-score at 10 µM | CHO-K1 KCNQ2, FluxOR thallium flux fluorescence; active compounds read high;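 active = fluorescence ratio B-score at least 3 SD of library B-scores, with initial fluorescence B-score within 3 of them, cut at about 5.3 in these data; same plate scores as AID 2156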;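 note: B-score of peak minus minimum over baseline fluorescence ratio after K+ and Tl+ stimulus; positive B-score means potentiation of KCNQ2 with more thallium influx and brighter signal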
Kir21 conf inh = confirmation of mouse Kir2.1 potassium channel inhibitors; shares compounds with KCNQ2 enhance; Kir2.1-expressing cells, FluxOR thallium flux fluorescence; active compounds read low; Tl flux remaining, % of negative control (active compounds read low), % at 10 µM; actives 41% (n = 2,300);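 active = Primary-screen hit whose thallium flux fell at least 3 control SD below untreated wells in both duplicates, with normal baseline fluorescence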
Target sequence (P35561 whole entry, looked up): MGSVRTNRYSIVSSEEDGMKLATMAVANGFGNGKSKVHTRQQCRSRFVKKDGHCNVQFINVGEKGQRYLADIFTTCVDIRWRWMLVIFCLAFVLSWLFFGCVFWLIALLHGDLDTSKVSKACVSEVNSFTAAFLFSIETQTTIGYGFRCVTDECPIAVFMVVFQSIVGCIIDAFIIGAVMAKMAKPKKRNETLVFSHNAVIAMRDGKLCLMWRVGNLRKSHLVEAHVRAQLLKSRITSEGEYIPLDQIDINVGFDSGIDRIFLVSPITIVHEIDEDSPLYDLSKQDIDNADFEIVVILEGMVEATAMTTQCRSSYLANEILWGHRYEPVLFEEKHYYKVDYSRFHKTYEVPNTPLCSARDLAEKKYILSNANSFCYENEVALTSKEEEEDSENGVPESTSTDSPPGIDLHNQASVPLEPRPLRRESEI
HEK293 Tl flux = alters thallium flux in parental HEK293 cells, Kir2.1 counter-screen; actives 19% (n = 2,300); FluxOR thallium flux fluorescence; 0% = unstimulated blank wells; FluxOR signal as % of negative control (100 = no effect), % at 10 µM; AID 2105; shares compounds with KCNQ2 enhance;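 active = dye signal at least 3 control SD above or below untreated wells in both duplicates, raw fluorescence within 3, either direction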;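 note: percent is based on the flux ratio of peak minus minimum fluorescence over baseline F0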
CHO-K1 ctr = counter-screen for KCNQ2 potentiators: effect in parental CHO-K1 cells; activity increase over 3SD of controls, % at 10 µM; actives 43% (n = 1,200); AID 2282; shares compounds with KCNQ2 enhance; FluxOR thallium flux fluorescence; zero = vehicle mean+3SD, 100% = vehicle-minus-blank window;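 active = signal rise of at least 3 SD above the untreated control mean, in both duplicate wells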;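 note: counter screen of KCNQ2 potentiator hits so any rise reflects channel-independent effects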
KCNQ1 pot spec = tests whether KCNQ2 potentiators also act on human KCNQ1; shares compounds with KCNQ2 enhance; CHO KCNQ1 stable, FluxOR thallium flux fluorescence; beyond 3SD, as % of vehicle-control signal; activation over 3SD threshold, % at 10 µM; actives 28% (n = 1,200);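 active = fluorescence ratio rise of at least 3 SD of vehicle wells above their mean, in both replicate wells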
KCNQ2 pot confirm = rat KCNQ2 channel potentiator confirmation; shares compounds with KCNQ2 enhance; CHO-KCNQ2 cells, FluxOR thallium flux fluorescence; potentiation, less the hit threshold, % at 10 µM; actives 68% (n = 1,200); AID 2287;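 active = fluorescence ratio rising 3 SD or more over the vehicle control mean in both replicates, plus primary screen hit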;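 note: peak minus minimum thallium fluorescence divided by baseline after K/Tl stimulus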
Kir21 spec = tests whether KCNQ2 potentiators also affect mouse Kir2.1; shares compounds with KCNQ2 enhance; activity over 3SD threshold, % at 10 µM; HEK293 Kir2.1, FluxOR thallium flux fluorescence; actives 2% (n = 1,200);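 active = fluorescence ratio rise of at least 3 SD above the vehicle-control mean, seen in both replicates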
KCNQ2 W236L pot = potentiates the retigabine-insensitive rat KCNQ2 W236L mutant channel; shares compounds with KCNQ2 enhance; CHO KCNQ2-W236L, automated patch clamp current; current increase over 3SD of negative controls (%), active compounds read high, % at 25 µM; actives 10% (n = 940); AID 2558;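 active = current increase at least 3 SD of the untreated controls above them in both duplicate recordings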
Each line names hits and unclear results; the compound was inactive in the other large screens (follow-up assays come after a bar, where shown). An excerpt weighted towards active compounds, which were near 1.6% of everything screened.

c1ccc(C(c2nnnn2C2CCCC2)N2CCN(c3nc4ccccc4s3)CC2)cc1 (stereo not given)	none (no result: KCNQ2 enhance)
O=C(NC(=S)N(CCCCO)C1CCCCC1)c1sc2ccccc2c1Cl	KCNQ2 enhance 17.5 | Kir21 conf inh inactive | HEK293 Tl flux inactive | CHO-K1 ctr 29.6 | KCNQ1 pot spec 27.6 | KCNQ2 pot confirm 56.4 | Kir21 spec inactive | KCNQ2 W236L pot inactive
Cc1cc(-c2nn(-c3ccccc3F)cc2CN(C)CC(O)CO)c(C)s1 (stereo not given)	none
CCOC(=O)C1(CCOC)CCN(C/C=C/c2ccccc2OC)CC1	none
O=C(CSc1nc(-c2ccco2)cc(C(F)(F)F)n1)N1CCSCC1	KCNQ2 enhance 12 | Kir21 conf inh inactive | HEK293 Tl flux inactive | CHO-K1 ctr inactive | KCNQ1 pot spec 68 | KCNQ2 pot confirm 34 | Kir21 spec inactive | KCNQ2 W236L pot inactive
Cc1onc(-c2c(F)cccc2Cl)c1C(=O)NC(C)c1ccccc1 (stereo not given)	none (no result: KCNQ2 enhance)
C/C(=N/NC(=O)c1ccccc1)c1ccc(NC(=O)C(F)(F)F)cc1	none (no result: KCNQ2 enhance)
C=CCN(C(=O)CCC(=O)Nc1cc(C)on1)C(C(=O)NC(C)(C)C)c1ccc(OC)cc1 (stereo not given)	none (no result: KCNQ2 enhance)
OC1(c2ccc(Cl)cc2)CCN(Cc2c[nH]c3ccccc23)CC1	none | Kir21 conf inh 34% | HEK293 Tl flux inactive
Cc1cc(Cl)ccc1OC(C)C(=O)NC(C)C1CCCO1 (stereo not given)	none (no result: KCNQ2 enhance) | Kir21 conf inh 56% | HEK293 Tl flux inactive
O=C(Cc1ccc(F)cc1)Nc1cccc(-c2cn3c(n2)SCC3)c1	KCNQ2 enhance 10 | Kir21 conf inh inactive | HEK293 Tl flux inactive | CHO-K1 ctr inactive | KCNQ1 pot spec inactive | KCNQ2 pot confirm inactive | Kir21 spec inactive
Cc1c(C)n(Cc2ccccc2)c2ccc(C(=O)NCCN3CCOCC3)cc12	none
COc1cc(/C=C/c2ccc3cccc(OC)c3n2)c(O)c([N+](=O)[O-])c1	none
COc1ccc(-c2cc3nc4c(c(N5CCC6(CC5)OCCO6)n3n2)CCC4)cc1	none (no result: KCNQ2 enhance)
Nc1ccccc1SCc1ccccc1Cl	none (no result: KCNQ2 enhance)
CCC[C@@H]1CCCO[C@@](C(=O)NCCN2CCOCC2)(C(F)(F)F)C1	none (no result: KCNQ2 enhance)
CC(O)CNc1nc2ccccc2n1-c1ncnc2sc3c(c12)CCC3 (stereo not given)	none (no result: KCNQ2 enhance) | Kir21 conf inh 78% | HEK293 Tl flux inactive
O=C(COC(=O)C1CC(=O)N(Cc2ccccc2)C1)c1ccc(Br)cc1 (stereo not given)	none (no result: KCNQ2 enhance)
COc1cccc(/C(N)=N/OC(=O)Cc2ccccc2[N+](=O)[O-])c1	none (no result: KCNQ2 enhance)
Cc1ccccc1N1CCN(S(=O)(=O)Cc2ccccc2)CC1	none
c1ccc(COn2nnc3ccccc32)c(COn2nnc3ccccc32)c1	none (no result: KCNQ2 enhance) | Kir21 conf inh 72% | HEK293 Tl flux inactive
CCc1nnc(NC(=O)CCC(=O)NC2CCCc3ccccc32)s1 (stereo not given)	none (no result: KCNQ2 enhance)
CC(C)CC(O)(c1ccccc1)C(CN1CCOCC1)c1ccccc1 (stereo not given)	none (no result: KCNQ2 enhance)
CC(O)CNCCCOc1ccc(Cl)cc1C(C)(C)C (stereo not given)	none (no result: KCNQ2 enhance) | Kir21 conf inh 32% | HEK293 Tl flux inactive
Cc1ccc(Cl)cc1N1CCN(C(=O)CCCn2c(=O)c3cccn3c3cccnc32)CC1	none (no result: KCNQ2 enhance)
CCOC(=O)C1CCN(C2=C(NS(=O)(=O)c3ccc(Cl)cc3)C(=O)c3ccccc3C2=O)CC1	none (no result: KCNQ2 enhance)
O=C(CCCOc1ccc(Br)cc1)NCCc1ccc(OC(F)F)cc1	none (no result: KCNQ2 enhance)
CCCCn1c(N)c(N(CCOC)C(=O)COC(=O)CCOc2ccccc2)c(=O)[nH]c1=O	none (no result: KCNQ2 enhance) | Kir21 conf inh inactive | HEK293 Tl flux inactive
COc1cc(OC)c(OC)cc1CCC(C)NCCC(c1ccccc1)c1ccccc1 (stereo not given)	none | Kir21 conf inh 48.5% | HEK293 Tl flux inactive
O=S(=O)(c1ccccc1Cl)N1CCCC(c2nc(-c3cccnc3)no2)C1 (stereo not given)	none
CN1CCc2c(sc(NC(=O)c3ccc4ccccc4c3)c2C(N)=O)C1	none (no result: KCNQ2 enhance)
Cc1ccc([N+](=O)[O-])cc1S(=O)(=O)NCC1COc2ccccc2O1 (stereo not given)	none (no result: KCNQ2 enhance) | Kir21 conf inh 73.0% | HEK293 Tl flux inactive
CCSc1nc2ccc(N3C(=O)C4C5C=CC(C5)C4C3=O)cc2s1 (stereo not given)	none
COc1ccc(-n2c(CCc3ccccc3)nnc2SCC(=O)NCc2ccccc2)cc1	none (no result: KCNQ2 enhance)
O=C(N/N=C/c1ccncc1)c1cccs1	none (no result: KCNQ2 enhance)
COc1ccc(OC)c(NC(=O)C2CC(/C=C/c3ccccc3)=NO2)c1 (stereo not given)	none (no result: KCNQ2 enhance)
CCN(CC(=O)NCc1ccc(Cl)cc1)C(=O)/C=C/c1ccc(Cl)c([N+](=O)[O-])c1	none (no result: KCNQ2 enhance)
CCOc1ccc(CCNC(=O)C(O)c2ccccc2)cc1 (stereo not given)	none
CCCn1nc(NC(=O)CC(C)C)c2cc3cccc(C)c3nc21	KCNQ2 enhance 5.3 | Kir21 conf inh inactive | HEK293 Tl flux inactive | CHO-K1 ctr inactive | KCNQ1 pot spec inactive | KCNQ2 pot confirm inactive | Kir21 spec inactive
CC(CCc1ccccc1)NC(=O)C(Cc1ccccc1)NC(N)=O (stereo not given)	none (no result: KCNQ2 enhance)
Cc1ccc(/C=C/C(=O)C2C(=O)c3ccccc3C2=O)cc1	KCNQ2 enhance 7.26 | Kir21 conf inh inactive | HEK293 Tl flux 146.0% | CHO-K1 ctr inactive | KCNQ1 pot spec inactive | KCNQ2 pot confirm inactive | Kir21 spec inactive | KCNQ2 W236L pot inactive
c1coc(CN=C2NC(=NCc3ccco3)c3ccccc32)c1	none (no result: KCNQ2 enhance) | Kir21 conf inh 35% | HEK293 Tl flux inactive
COc1ccccc1CNC(=O)CSC(=S)N1CCCC1	none
c1nc2nc3c(c(N4CCOCC4)n2n1)CCCC3	KCNQ2 enhance 17.2 | Kir21 conf inh inactive | HEK293 Tl flux inactive
CCOC(=O)/C(N=Nc1ccc2c(c1)OCO2)=C(\C)O	none (no result: KCNQ2 enhance)
Cc1cc(NC(=O)CN(C)CCOc2ccccc2)ccc1Br	none (no result: KCNQ2 enhance)
Clc1ccc(Cl)c(OCCCCNCc2ccccc2)c1	none (no result: KCNQ2 enhance)
Cc1ccc2c(CN3CCCCC3C)cc(=O)oc2c1C (stereo not given)	KCNQ2 enhance 24 | Kir21 conf inh inactive | HEK293 Tl flux inactive | CHO-K1 ctr inactive | KCNQ1 pot spec inactive | KCNQ2 pot confirm inactive | Kir21 spec inactive
Cc1cc(C)c(OCCCCN(C)Cc2ccccc2)c(C)c1	none (no result: KCNQ2 enhance) | Kir21 conf inh 21.5% | HEK293 Tl flux inactive
CN(Cc1ccc(Cl)s1)C(=O)CCl	none (no result: KCNQ2 enhance)
Cc1ccc2c(CC(=O)OCc3nc(N)nc(Nc4ccccc4C)n3)coc2c1	KCNQ2 enhance 11 | Kir21 conf inh inactive | HEK293 Tl flux inactive | CHO-K1 ctr 17 | KCNQ1 pot spec inactive | KCNQ2 pot confirm 15 | Kir21 spec inactive | KCNQ2 W236L pot inactive
Clc1ccc2c(c1)-c1nnc(Br)n1-c1ccccc1S2	none | Kir21 conf inh 65.5% | HEK293 Tl flux 70.5%
Cc1ccc(OCCCCNC2CCCC(C)C2C)c(C)c1 (stereo not given)	none (no result: KCNQ2 enhance) | Kir21 conf inh inactive | HEK293 Tl flux inactive
